This passage reports composite z-score and z-score results from PubChem BioAssay.

Active and inactive are the calls of the source. Unless noted, no rule for the calls is given here.

In assay [1] the test system is Wnt5a (protein binding on small-molecule microarray). The experiment in a line: small molecules binding Wnt5a protein – biophysical, small-molecule microarray, 635/667 nm fluorescence, primary screen (AID 1142).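 Also: fluorescence read at 667 nm with signal to noise per printed feature.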 To be noted: 635 nm fluorescence, higher = more signal.
The nature of assay [2]: ATP-based viability of Huh7 replicon cells – cell-based, CellTiter-Glo luminescence, basal, 48 h, cytotoxicity control for HCV replication inhibitor project, primary screen (AID 1143).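 Also: Huh7 hepatoma cells carrying a hepatitis C replication reporter with no stimulus; test concentration not given here.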 The note with it: higher = more signal, called active from +8 up or from −8 down. On the technique in general: In antiviral work, replicon cells carry a viral genome segment that copies itself.

The nature of assay [3]: Pseudomonas biofilm growth suppression – PAO1 strain, BacTiter-Glo luminescence, LB-PBS, primary screen (AID 1144). The note with it: P. aeruginosa PAO1 biofilm, 12 h, higher = more signal.
A short description of assay [4]: basal CRE-LacZ reporter activity in PC12 – cell-based, unstimulated, primary screen (AID 1145). The note with it: no forskolin, luminescence, 4.5 h, higher = more signal, called active from +8 up or from −8 down.
Assay [5] is described as follows: forskolin-driven CRE-LacZ activity in PC12 – cell-based, CRE-LacZ reporter, forskolin-stimulated, primary screen (AID 1146).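 Also: PC12 cells with 6xCRE LacZ reporter stimulated by forskolin 10 µM; beta-galactosidase reporter signal reflecting CREB driven transcription.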 The note with it: luminescence, 4.5 h, higher = more signal, called active from +8 up or from −8 down.
The target in assay [6] is Streptavidin (Streptomyces avidinii) (UniProt P22629). As to the kind of experiment: compounds binding control protein streptavidin – biophysical, small-molecule microarray, 635/667 nm fluorescence, artefact control for SMM compound annotation, primary screen (AID 1147).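 Also: signal reflects streptavidin binding to arrayed compounds as a control protein.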 The note with it: higher = more signal.
Assay [7] in a line: probe aInhba binding on compound microarray – biochemical, small-molecule microarray, 635/667 nm fluorescence, primary screen (AID 1148).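 Also: score merges 667nm spot fluorescence with signal-to-noise for antibody binding to printed compounds.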 The note with it: higher = more signal.
In assay [8] the target is Torsin-1A (Homo sapiens) (UniProt O14656). As to the kind of experiment: TOR1A wild-type binding on microarray – cell lysate, small-molecule microarray, lysate, 635/667 nm, primary screen (AID 1149). To be noted: COS7 hTOR1A-WT lysate, 635 nm fluorescence, higher = more signal.
Assay [9] has the same target. As to the kind of experiment: torsin A mutant lysate binding on microarrays – cell lysate, small-molecule microarray, COS7 lysate, 635/667 nm fluorescence, primary screen (AID 1150).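 Also: score pools 667 nm emission and signal to noise measuring lysate protein binding.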 The note with it: COS7 hTOR1A mutant lysate, 635 nm fluorescence, higher = more signal.
Assay [10] deals with Sonic hedgehog protein (Shh). As to the kind of experiment: Sonic hedgehog microarray binding compounds – biochemical, small-molecule microarray, 635/667 nm fluorescence, primary screen (AID 1151).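 Also: Shh protein binding to compounds spotted on small-molecule microarray slides; score combines spot fluorescence intensity with signal-to-noise across triplicate slides.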 To be noted: 635 nm fluorescence, higher = more signal.
Assay [11] is described as follows: optical density shifts of acrAB sulA E. coli – strain DRC41, OD650, 48 h, E. coli filamentation inducer project, primary screen (AID 1152).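 Also: E. coli MC1000 strain DRC41 lacking acrAB efflux pump and sulA.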 To be noted: higher = more signal, called active from +8 up or from −8 down.
A short description of assay [12]: probe aLefty1 binding on compound microarray – biochemical, small-molecule microarray, 635/667 nm fluorescence, primary screen (AID 1153).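 Also: score merges spot fluorescence with signal-to-noise ratio from the scanned slide images.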 To be noted: higher = more signal.
Assay [13] is described as follows: plasmodial surface anion channel blockers, osmotic lysis – cell-based, P. falciparum Indochina, OD700, 1 h, primary screen (AID 1154). To be noted: P. falciparum Indochina infected RBC osmotic lysis, higher = more signal, called active from +8 up or from −8 down.
The nature of assay [14]: plasmodial surface anion channel blockers, osmotic lysis – cell-based, P. falciparum Indochina, OD700, 2 h, primary screen (AID 1155).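 Also: lysis reports solute entry through the parasite surface anion channel PSAC.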 To be noted: P. falciparum Indochina infected erythrocytes, higher = more signal, called active from +8 up or from −8 down.
Assay [15] in a line: changes in parasitized red cell lysis, either direction – P. falciparum Indochina, OD700, 3 h, PSAC antagonist project, primary screen (AID 1156). The note with it: P. falciparum-infected erythrocytes, osmotic lysis, higher = more signal, called active from +8 up or from −8 down.
Assay [16] can be described thus: plasmodial surface anion channel blockers, osmotic lysis – cell-based, P. falciparum Indochina, OD700, 18 h, primary screen (AID 1157). To be noted: P. falciparum Indochina infected erythrocytes, osmotic lysis OD700, 18 h; higher = more signal, called active from +8 up or from −8 down.
A short description of assay [17]: S6 kinase pathway phospho-S6 level changes – cell-based, A549, cytoblot, luminescence, serum-stimulated, primary screen (AID 1158).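 Also: serum-stimulated A549 lung adenocarcinoma cells; signal is phosphorylated S6 detected by cytoblot immunostaining with HRP secondary.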 To be noted: 5 h, higher = more signal.
In assay [18] the target is NADPH oxidase 2 (Homo sapiens) (UniProt P04839). As to the kind of experiment: compounds shifting NOX2 Amplex Red fluorescence – cell-based, HEK293-NOX2, PMA-stimulated, NOX inhibitor project, primary screen (AID 1159). Also: test concentration not given here. To be noted: 45 min, higher = more signal, called active from +8 up or from −8 down.
Assay [19] deals with NADPH oxidase 4 (Homo sapiens) (UniProt Q9NPH5). As to the kind of experiment: compounds shifting NOX4 Amplex Red fluorescence – cell-based, HEK293-NOX4, tetracycline-induced, NOX inhibitor project, primary screen (AID 1160). To be noted: HEK293-NOX4, Amplex Red H2O2 fluorescence, 45 min; higher = more signal, called active from +8 up or from −8 down.
Assay [20] concerns the target NADPH oxidase 5 (Homo sapiens) (UniProt Q96PH1). The experiment in a line: compounds shifting NOX5 Amplex Red fluorescence – cell-based, HEK293-NOX5, NOX inhibitor project, primary screen (AID 1161). To be noted: HEK293-NOX5, ionomycin, 45 min, higher = more signal.

NADPH oxidase 2 (Homo sapiens), sequence (P04839 whole entry, looked up): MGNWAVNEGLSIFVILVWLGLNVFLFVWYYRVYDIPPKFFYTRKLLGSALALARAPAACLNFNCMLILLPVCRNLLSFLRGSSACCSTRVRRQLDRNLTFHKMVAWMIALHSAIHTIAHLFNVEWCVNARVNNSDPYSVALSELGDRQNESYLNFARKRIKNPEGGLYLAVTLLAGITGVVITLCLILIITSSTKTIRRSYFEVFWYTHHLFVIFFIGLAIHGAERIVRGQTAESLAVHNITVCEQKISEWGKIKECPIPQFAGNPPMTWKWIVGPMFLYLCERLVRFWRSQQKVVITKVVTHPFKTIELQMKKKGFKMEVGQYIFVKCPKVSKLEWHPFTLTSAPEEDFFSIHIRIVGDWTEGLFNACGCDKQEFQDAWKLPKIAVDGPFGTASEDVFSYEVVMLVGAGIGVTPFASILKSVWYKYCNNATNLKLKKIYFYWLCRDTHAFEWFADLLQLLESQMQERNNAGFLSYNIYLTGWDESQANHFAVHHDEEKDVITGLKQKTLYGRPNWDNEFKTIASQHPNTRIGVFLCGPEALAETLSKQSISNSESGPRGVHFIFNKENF
NADPH oxidase 5 (Homo sapiens), sequence (Q96PH1 whole entry, looked up): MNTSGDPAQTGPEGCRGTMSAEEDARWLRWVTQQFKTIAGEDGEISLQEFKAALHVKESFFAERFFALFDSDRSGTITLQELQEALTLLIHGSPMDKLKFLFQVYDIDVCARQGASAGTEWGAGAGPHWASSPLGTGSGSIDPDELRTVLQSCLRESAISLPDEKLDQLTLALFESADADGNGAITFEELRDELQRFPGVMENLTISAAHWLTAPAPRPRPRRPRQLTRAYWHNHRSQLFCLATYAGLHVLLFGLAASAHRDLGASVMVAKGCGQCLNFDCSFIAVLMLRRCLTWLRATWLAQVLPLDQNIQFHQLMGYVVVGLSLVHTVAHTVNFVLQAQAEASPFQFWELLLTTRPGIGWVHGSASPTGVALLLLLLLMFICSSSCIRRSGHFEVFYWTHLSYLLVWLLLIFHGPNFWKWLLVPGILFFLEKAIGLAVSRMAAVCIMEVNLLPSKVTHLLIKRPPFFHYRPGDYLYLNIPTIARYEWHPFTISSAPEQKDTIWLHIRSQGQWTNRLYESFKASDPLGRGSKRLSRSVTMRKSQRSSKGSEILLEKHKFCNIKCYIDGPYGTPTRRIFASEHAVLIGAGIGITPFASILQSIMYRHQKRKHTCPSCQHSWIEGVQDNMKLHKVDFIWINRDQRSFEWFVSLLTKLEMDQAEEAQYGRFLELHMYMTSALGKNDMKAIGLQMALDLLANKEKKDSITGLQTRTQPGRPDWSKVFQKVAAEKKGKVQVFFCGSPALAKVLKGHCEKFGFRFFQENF
Torsin-1A (Homo sapiens), sequence (O14656 whole entry, looked up): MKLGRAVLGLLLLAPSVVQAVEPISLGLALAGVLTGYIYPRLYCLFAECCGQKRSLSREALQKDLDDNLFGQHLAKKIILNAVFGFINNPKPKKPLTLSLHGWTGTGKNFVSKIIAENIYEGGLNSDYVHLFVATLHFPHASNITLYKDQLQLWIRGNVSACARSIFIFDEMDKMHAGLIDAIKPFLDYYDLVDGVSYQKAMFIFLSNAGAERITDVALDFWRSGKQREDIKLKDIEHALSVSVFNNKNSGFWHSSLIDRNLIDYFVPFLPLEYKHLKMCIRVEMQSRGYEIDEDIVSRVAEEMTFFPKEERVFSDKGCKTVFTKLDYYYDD
NADPH oxidase 4 (Homo sapiens), sequence (Q9NPH5 whole entry, looked up): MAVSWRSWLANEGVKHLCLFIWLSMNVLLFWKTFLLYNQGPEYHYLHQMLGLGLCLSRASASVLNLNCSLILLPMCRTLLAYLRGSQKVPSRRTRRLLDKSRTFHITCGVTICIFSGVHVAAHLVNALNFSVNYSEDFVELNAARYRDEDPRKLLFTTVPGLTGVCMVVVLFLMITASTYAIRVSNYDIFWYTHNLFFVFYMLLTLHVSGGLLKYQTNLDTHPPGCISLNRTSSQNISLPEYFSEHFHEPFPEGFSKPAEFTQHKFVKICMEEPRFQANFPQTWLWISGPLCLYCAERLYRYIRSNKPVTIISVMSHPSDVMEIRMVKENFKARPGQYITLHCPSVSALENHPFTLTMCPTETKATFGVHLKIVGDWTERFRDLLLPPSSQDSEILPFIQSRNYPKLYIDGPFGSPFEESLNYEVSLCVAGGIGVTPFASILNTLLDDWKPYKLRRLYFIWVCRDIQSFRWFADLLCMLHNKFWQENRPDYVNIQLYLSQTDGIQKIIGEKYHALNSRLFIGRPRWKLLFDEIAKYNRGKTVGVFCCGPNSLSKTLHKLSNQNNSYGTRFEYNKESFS
Streptavidin (Streptomyces avidinii), sequence (P22629 whole entry, looked up): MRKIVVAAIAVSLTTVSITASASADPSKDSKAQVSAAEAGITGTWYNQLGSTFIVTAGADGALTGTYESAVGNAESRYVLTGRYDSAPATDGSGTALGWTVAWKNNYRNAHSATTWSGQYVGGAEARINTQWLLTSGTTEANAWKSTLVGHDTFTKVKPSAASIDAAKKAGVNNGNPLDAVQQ

For `Cc1ccc(S(=O)(=O)N[C@@H]2COC(=O)CC=C[C@@H](C)[C@H](NS(=O)(=O)c3ccc(C)cc3)COC(=O)[C@H](C)NC(=O)CC=C[C@H]2C)cc1`, the composite z-score in [1] is -0.0175; in [6], -0.508; in assay [7] it was -0.121; in [8], -0.0787; in assay [9] it was 0.0835; in assay [10], 0.427. The composite z-score in assay [12] was -0.147. Further, the z-score was 0.218 (inactive) in [2]; -0.88 (inactive) in [3]; -0.38 (inactive) in [4]; -0.863 (inactive) in [5]; 0.328 (inactive) in assay [11]; -0.434 (inactive) in assay [13]. The z-score in [14] was -0.159 (inactive); in [15], -0.207 (inactive); in assay [16], 0.106 (inactive); in assay [17], 0.378; in [18] it was -6.49 (inactive); in assay [19], 0.375 (inactive). Also, the z-score in assay [20] was -0.545.

On to `COC(=O)[C@H](C)NC(=O)CCC1CC(OC(=O)NCCc2ccc(F)cc2)CC2(CCCC(COC(=O)NCC3CCCCC3)O2)O1` (stereo not given in full), for which the composite z-score in assay [1] is 0.374; in assay [6], 0.915; in assay [7], -0.0963; in assay [8], -0.0051; in assay [9], 0.348; in assay [10] it was 0.886. The same molecule returned a composite z-score in assay [12] of -0.0464. Moreover, the z-score in assay [2] is -2.59 (inactive); in assay [3] it was 0.0852 (inactive); in [4], 0.819 (inactive); in assay [5] it was 0.676 (inactive); in assay [11], -0.56 (inactive); in assay [13], 0.731 (inactive). The z-score in [14] was -0.391 (inactive); in assay [15], 0.701 (inactive); in [16] it was -0.957 (inactive); in assay [17] it was 1.77; in assay [18], -0.763 (inactive); in [19], -1.47 (inactive). Also, the z-score in [20] is -1.68.

With `O=C(NN=C1C[C@@H](O)[C@@H](O)[C@@H]2[C@@H]3C(=O)N(Cc4ccc5c(c4)OCO5)C(=O)[C@@H]3CC[C@@H]12)OCc1ccccc1`, the composite z-score in assay [1] was -0.0565; in [6], 0.485; in assay [7], -0.183; in [8], 0.234; in assay [9] it was -0.0136; in assay [10], -0.806. The composite z-score in assay [12] was 0.184. In addition, the z-score in assay [2] is -3.46 (inactive); in assay [3] it was 0.156 (inactive); in assay [4], 1.06 (inactive); in [5], 0.0698 (inactive); in assay [11] it was -0.989 (inactive); in assay [13] it was 6.62 (inactive). Further, the z-score in assay [14] was -0.207 (inactive); in assay [15] it was 0.465 (inactive); in assay [16], -1.85 (inactive); in assay [17], -0.0564; in assay [18], -1.78 (inactive); in [19] it was -1.08 (inactive). In assay [20], the z-score was -1.39.

With `C[C@@H](c1ccccc1)N1C(=O)[C@H]2[C@H]3[C@H](O)[C@H](O)CC(=NNC(=O)OCc4ccccc4)[C@@H]3CC[C@H]2C1=O`, the composite z-score in assay [1] was 0.15; in assay [6], -0.31; in assay [7], -0.335; in assay [8], 3.35; in assay [9] it was 3.49; in assay [10], 2. Besides, the composite z-score in [12] was -0.0294. For the same molecule, the z-score in assay [2] was 0.231 (inactive); in [3], -0.479 (inactive); in [4], -0.38 (inactive); in assay [5] it was 0.0869 (inactive); in [11], 0.362 (inactive); in [13] it was 0.0012 (inactive). Also, the z-score in assay [14] is 0.461 (inactive); in assay [15], -0.694 (inactive); in assay [16], 0.329 (inactive); in assay [17] it was -0.136; in [18], -0.065 (inactive); in assay [19], 1.07 (inactive). In assay [20], the z-score is -0.0584.

With `CCOC(=O)[C@H](CC(C)C)NC(=O)CCC1CC(OC(=O)NCc2ccc3c(c2)OCO3)CC2(CCCC(COC(=O)NCCC(C)C)O2)O1` (stereo not given in full), the composite z-score in assay [1] was 0.0093; in [6], 0.0476; in [7] it was -0.128; in assay [8] it was -0.0916; in assay [9], -0.0963; in assay [10], 0.54. The molecule also came in with a composite z-score in assay [12] of -0.768. The z-score in [2] was -0.172 (inactive); in assay [3], -0.32 (inactive); in assay [4], -0.889 (inactive); in [5] it was 0.128 (inactive); in [11], -0.213 (inactive); in assay [13] it was 2.17 (inactive). Further, the z-score in assay [14] was -0.299 (inactive); in assay [15], -0.443 (inactive); in assay [16], 0.0255 (inactive); in assay [17], -0.0096; in assay [18] it was 0.246 (inactive); in assay [19], 0.115 (inactive). Besides, the z-score in [20] came to 0.165.
